Laboratory results: PubChem BioAssay AID2058 (Sanford-Burnham Center for Chemical Genomics, 2009)
In all, about 290,000 compounds went through this assay and about 150 (0.052%) were called active. What follows is part of a selection rich in actives, with near analogues and random picks from the rest. Results with a measured potency or affinity are listed apart. Values without a mark were called inactive.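 Rule for the calls: active = inhibition of at least 50% with at least 30 cells and total cytoplasm GFP at most 10,000,000; inconclusive = under 30 cells or total GFP of 10,000,000 plus; inactive = the rest.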

target: G-protein coupled receptor 35 (Homo sapiens) (UniProt Q9HC97); experiment: GPR35 antagonists blocking zaprinast-driven arrestin recruitment, primary screen, imaging, U2OS, beta-arrestin-GFP, zaprinast agonist (AID 2058); details: U2OS GPR35 beta-arrestin-GFP translocation imaging, zaprinast antagonism; at 10 µM; active compounds read high
Sequence (Q9HC97 whole entry, looked up): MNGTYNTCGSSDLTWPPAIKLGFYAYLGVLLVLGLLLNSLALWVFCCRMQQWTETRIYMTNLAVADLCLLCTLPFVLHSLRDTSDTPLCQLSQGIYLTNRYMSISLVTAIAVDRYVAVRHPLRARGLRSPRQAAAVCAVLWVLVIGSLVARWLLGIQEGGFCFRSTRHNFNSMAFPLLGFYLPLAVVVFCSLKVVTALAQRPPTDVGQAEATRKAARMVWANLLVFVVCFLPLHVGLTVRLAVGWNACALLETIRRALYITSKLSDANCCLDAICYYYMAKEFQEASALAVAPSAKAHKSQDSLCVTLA

| Compound | inhibition |
| --- | --- |
| COc1ccccc1NC(=O)Cn1c(=O)n(C)c(=O)c2sc3c(c21)COC(C)(C)C3 | 5.9% |
| CCOc1ccc(/C=C2\SC(=S)NC2=O)cc1OC | -8% |
| CCOc1ccc(NC(=S)N(CCN2CCOCC2)Cc2cc3cc4c(cc3[nH]c2=O)OCCO4)cc1 | 6.4% |
| CC(NS(=O)(=O)OCC(Cl)(Cl)Cl)c1ccc(Br)cc1 (stereo unspecified) | 2.8% |
| C=CCN1C(=O)/C(=C/C=C2/N(CC)c3ccc(S(=O)(=O)N(C)C)cc3N2CC)SC1=S | 9.4% |
| CCC(C(=O)O)n1nc(-c2ccccc2)c2cc(Cl)ccc21 (stereo unspecified) | -3.2% |
| CCN(CC)c1ccc(/C=C(\C#N)c2nc(-c3cccs3)c(NC(C)=O)s2)cc1 | 70.6% (active) |
| Cc1[nH][nH]c(=O)c1N=Nc1ccc(Cl)cc1 | -3.2% |
| CCOC(=O)CC1C(=O)NCCN1c1nc2ccc(C)cn2c(=O)c1/C=C1\SC(=S)N(C(C)CC)C1=O (stereo unspecified) | 43.7% |
| CCCn1c(=O)[nH]c(=O)c2c1nc(-c1ccc(C(F)(F)F)cc1)n2CCOC | 2.1% |
| COc1ccc(/C=c2\s/c(=C/C(=O)c3ccc(C)cc3)[nH]c2=O)cc1OC | 8.2% |
| CC(C)NCCOCCOc1ccccc1F | 12.6% |
| N=c1c2c3c(sc2ncn1N)CCC3 | 4.1% |
| COc1ccc(/C=C2\OC(=S)N(C)C2=O)cc1 | 22.6% |
| O=C(CSCc1ccc(Cl)cc1)Nc1ccc(Br)cc1C(=O)O | 2.2% |
| CC(C)(C)[C@H]1C=C(C(=O)NCc2nc3ccccc3[nH]2)O[C@@H](OCc2ccc(CO)cc2)C1 | 9.8% |
| O=C(CCCN1C(=O)/C(=C\c2cccs2)SC1=S)Nc1ccc(C(=O)O)cc1 | 13.3% |
| N#CC1=C(N)C(C#N)(C#N)[C@H](c2cccnc2)[C@H]2CN(C(=O)OCc3ccccc3)CC=C12 | 0.1% |
| COCC(C)NC(=S)Nc1ccccc1[N+](=O)[O-] (stereo unspecified) | -3.3% |

| Compound | inhibition |
| --- | --- |
| CCCCc1ccc(/C=C2\C(=O)c3ccccc3C(O)=C2C(=O)OCC)cc1 | 59% (active) |
| CCN(C(=O)Cc1c(C(=O)O)n(C)c2ccccc12)c1cccc(C)c1 | 6.8% |
| COc1cccc(/C=C2/SC(=S)N(CCCC(=O)Nc3ccc(O)cc3)C2=O)c1 | 24% |
| O=[N+]([O-])c1ccc2[nH]nc(-c3ccccc3)c2c1 | -6.7% |
| Cc1ccc(C)c2c1[nH]c1ccccc12 | 15.5% |
| CN(C)c1ccc(/C=C/C(=O)c2cc(Cl)ccc2O)cc1 | 57.6% (active) |
| CC(C)CCN1CCNC(=O)C1CC(=O)NCCCN1CCOCC1 (stereo unspecified) | -0.8% |
| Cc1ccc(Cn2ncc3c(N4CCN(Cc5ccc(Cl)cc5)CC4)ncnc32)cc1 | 11.6% |
| COc1cc(C#N)ccc1OCC(=O)N1CCc2ccccc2C1 | 10.3% |
| COc1ccc(C(=O)/C=C/c2ccc(N3CCCCC3)c([N+](=O)[O-])c2)cc1 | 2.4% |
| CC(C)(C)c1ccc2c(c1)C(=O)c1ccccc1C2=O | -1.9% |
| CC(O)CSc1nc2c(c(=O)n(C)c(=O)n2C)n1CCCc1ccccc1 (stereo unspecified) | 18.8% |
| CC(=O)Nc1ccc(S(=O)(=O)NCC2CCC(C(=O)NC(C)c3ccccc3)CC2)cc1 (stereo unspecified) | -1.8% |
| O=S(=O)(Nc1ccc(O)c(NS(=O)(=O)c2ccccc2)c1)c1ccccc1 | -5.8% |
| CCCC1C2CN(C(C)=O)CC=C2C(C#N)=C(N)C1(C#N)C#N (stereo unspecified) | 8.7% |
| CCOc1ccccc1N(C)C(=O)Cn1ncc2c([nH]c3ccc(C)cc32)c1=O | -6.9% |
| Cc1cccc(/C=C2/S/C(=N/N=C3\CC4CCC3(C)C4(C)C)NC2=O)c1 (stereo unspecified) | 1.3% |
| COc1ccc(-c2cc3c(=O)n(CC(=O)NC4CCN(Cc5ccccc5)CC4)ncn3n2)cc1 | 19.6% |
| C[n+]1ccc(/C=C/c2c[nH]c3ccc(F)cc23)cc1 | -4.5% |

| Compound | inhibition |
| --- | --- |
| Clc1ccc(Cn2ncc3c(N4CCCC4)ncnc32)cc1 | -11.9% |
| O=C(CCCC(=O)N(c1ccc(F)cc1)C(C(=O)NC1CCCC1)c1ccc(O)cc1)Nc1ccccn1 (stereo unspecified) | 6.8% |
| COc1cc(C(=O)Nc2ccc(C(N)=O)cc2)c([N+](=O)[O-])cc1OC | 3% |
| COc1ccc(/C=C2\Cc3ccccc3C2=O)cc1OC | 10.6% |
| CN(C)C=NC(=O)c1ccc(N2CCN(c3ncc(C(F)(F)F)cc3Cl)CC2)cc1 | 14.6% |
| CCC1C2CN(C(C)=O)CC=C2C(C#N)=C(N)C1(C#N)C#N (stereo unspecified) | -14.1% |
| CCCN1C(=O)/C(=C/c2c(N3CCNC(=O)C3CC(=O)OC)nc3c(C)cccn3c2=O)SC1=S (stereo unspecified) | 12.4% |
| Cc1nc(N2CCCCC2)c2c(C)c(C(=O)Nc3cccc(C(F)(F)F)c3)sc2n1 | 14.1% |
| FC(F)(F)c1ccccc1N/N=C/c1cccnc1 | -3.9% |
| Cc1ccc(CNC(=S)NC2CCCCC2)cc1 | -8.5% |
| CC1CCN(S(=O)(=O)c2cccc(S(=O)(=O)N3CCCC3)c2)CC1 | 4.8% |
| Cc1cc(C)cc(N=Cc2[nH]c3ccc(Br)c(Cl)c3c2O)c1 | 41% |
| CC(=C\c1ccccc1)/C=C1/SC(=O)N(CCCC(=O)Nc2ccc(C(=O)O)cc2)C1=O | 108% (active) |
| O=C(CCN1C(=O)/C(=C/c2ccc(Cl)cc2)SC1=S)Nc1ccc(C(=O)O)cc1 | 6.4% |
| N#C/C(=C\c1ccc(N2CCOCC2)o1)c1ccccc1 | 19.5% |
| CCOC(=O)/C=C(C)\C=C\c1c[nH]c2ccccc12 | -3.8% |
| O=C(Cn1cccc1C(=O)c1ccccc1)NCCCc1ccccc1 | 3.3% |
| Cn1cc(/C=C/c2cc[n+](C)cc2)c2cc(Cl)ccc21 | 54.7% (active) |
